Activity calls are given as the source filed them. Rule for the calls: active = hit-call score of the fitted dose curve at least 0.9, where 1 is the maximum; inactive = score below 0.9.
What was measured:
Conditions in all cases: mRNA level, 48 h; actives raise or lower the signal
[1] = read-out: Interleukin 6 Receptor (IL6R), IL6R (gene 3570); assay: LTEA_HepaRG_IL6R: Life Technologies and Expression Analysis (LTEA) Assay for Interleukin 6 Receptor (IL6R) using HepaRG (AID 2283510);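 for AC50: TaqMan qRT-PCR signal normalized to ACTB GAPDH and POLR2A housekeeping genes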
In short: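 Cells were thawed, plated and cultured 48 h, then medium was changed to serum-free induction medium. Chemicals were added in duplicate (100 uM top, half-log steps, 0.5% DMSO) for 48 h. Lysates were analyzed by qRT-PCR for IL6R expression.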

[2] = read-out: Potassium channel subfamily K member 1 (KCNK1), KCNK1 (gene 3775); assay: LTEA_HepaRG_KCNK1: Life Technologies and Expression Analysis (LTEA) Assay for Potassium channel subfamily K member 1 (KCNK1) using HepaRG (AID 2283511)
In short: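 HepaRG, 48 h exposure, 8-pt half-log series top 100 uM, 0.5% DMSO vehicle, duplicates. Readout: KCNK1 transcript by qRT-PCR (Fluidigm array), housekeeping-normalized; bidirectional curve fit relative to DMSO baseline.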

[3] = read-out: Keratin 19 (KRT19), KRT19 (gene 3880); assay: LTEA_HepaRG_KRT19: Life Technologies and Expression Analysis (LTEA) Assay for Keratin 19 (KRT19) using HepaRG (AID 2283512)
In short: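 Differentiated human HepaRG cells, plated 48 h, were exposed in duplicate for 48 h in serum-free induction medium to eight half-log concentrations up to 100 uM in 0.5% DMSO. KRT19 mRNA was quantified by qRT-PCR, normalized to ACTB, GAPDH and POLR2A, and fitted bidirectionally versus DMSO.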

[4] = read-out: JUN Transcription Factor, JUN (gene 3725); assay: LTEA_HepaRG_JUN: Life Technologies and Expression Analysis (LTEA) Assay for JUN Transcription Factor using HepaRG (AID 2283513)
In short: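 Read-out is JUN transcript level by TaqMan qRT-PCR, normalized to ACTB, GAPDH and POLR2A, after 48 h chemical treatment of HepaRG cells. Concentration-response spanned eight half-log points up to 100 uM in 0.5% DMSO.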

[5] = read-out: Lipase C (LIPC), LIPC (gene 3990); assay: LTEA_HepaRG_LIPC: Life Technologies and Expression Analysis (LTEA) Assay for Lipase C (LIPC) using HepaRG (AID 2283514)
In short: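 HepaRG, 48 h exposure, 8-pt half-log series from 100 uM in 0.5% DMSO, duplicates. Readout: LIPC mRNA by Fluidigm qRT-PCR, housekeeping-normalized (ACTB/GAPDH/POLR2A). Gain or loss fitted bidirectionally against DMSO baseline.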

[6] = read-out: Lipoprotein lipase (LPL), LPL (gene 4023); assay: LTEA_HepaRG_LPL: Life Technologies and Expression Analysis (LTEA) Assay for Lipoprotein lipase (LPL) using HepaRG (AID 2283515)
In short: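 HepaRG, 48 h exposure, 8-pt half-log dilutions from 100 uM, 0.5% DMSO vehicle, duplicates; qRT-PCR (Fluidigm array) of LPL mRNA vs housekeeping genes; bidirectional curve fit relative to DMSO baseline.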

[7] = read-out: MicroRNA 122 (MIR122), gene 406906; assay: LTEA_HepaRG_MIR122: Life Technologies and Expression Analysis (LTEA) Assay for MicroRNA 122 (MIR122) using HepaRG (AID 2283516); note: the transcript read is the microRNA miR-122
In short: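 Human liver HepaRG cultures receive test chemicals for 48 h at eight half-log concentrations from 100 uM. Expression is quantified by qRT-PCR with ACTB/GAPDH/POLR2A normalization and fitted bidirectionally against 0.5% DMSO.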

[8] = read-out: matrix metalloproteinase-10 (MMP10), MMP10 (gene 4319); assay: LTEA_HepaRG_MMP10: Life Technologies and Expression Analysis (LTEA) Assay for matrix metalloproteinase-10 (MMP10) using HepaRG (AID 2283517)
In short: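 Transcript levels come from Fluidigm qRT-PCR normalized to three housekeeping genes, with curves fitted bidirectionally against 0.5% DMSO. Human HepaRG cells were dosed for 48 hours at concentrations up to 100 uM.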

MYC, MYC (gene 4609) = assay: LTEA_HepaRG_MYC: Life Technologies and Expression Analysis (LTEA) Assay for MYC using HepaRG (AID 2283518)
In short: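 Differentiated human HepaRG cells, plated 48 h then switched to serum-free induction medium, were exposed in duplicate for 48 h to 8-point half-log series up to 100 uM in 0.5% DMSO. MYC mRNA measured by qRT-PCR, normalized to ACTB/GAPDH/POLR2A.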

[9] = read-out: matrix metalloproteinase-3 (MMP3), MMP3 (gene 4314); assay: LTEA_HepaRG_MMP3: Life Technologies and Expression Analysis (LTEA) Assay for matrix metalloproteinase-3 (MMP3) using HepaRG (AID 2283519)
In short: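 qRT-PCR read-out of MMP3 mRNA (normalised to three housekeeping genes) in HepaRG liver cells after 48 h chemical exposure; 8-point half-log series, top 100 uM, 0.5% DMSO vehicle. Bidirectional curve fitting against DMSO baseline.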

| SMILES | outcome [1] | outcome [2] | outcome [3] | outcome [4] | outcome [5] | outcome [6] | outcome [7] | outcome [8] | outcome (MYC, MYC (gene 4609)) | outcome [9] | AC50 [1] | AC50 [3] | AC50 [5] | AC50 [7] | AC50 [9] | AC50 [6] | AC50 [8] | AC50 (MYC, MYC (gene 4609)) | AC50 [2] |
| --- | --- | --- | --- | --- | --- | --- | --- | --- | --- | --- | --- | --- | --- | --- | --- | --- | --- | --- | --- |
| CS(=O)(=O)c1cc(C(F)(F)F)ccc1C(=O)c1cnoc1C1CC1 | inactive | inactive | inactive | inactive | inactive | inactive | inactive | inactive | inactive | inactive |  |  |  |  |  |  |  |  |  |
| COc1ccc(-c2ccccc2)cc1NNC(=O)OC(C)C | inactive | inactive | inactive | inactive | inactive | inactive | inactive | inactive | inactive | inactive |  |  |  |  |  |  |  |  |  |
| CCN(CC)c1nc(C)cc(OP(=S)(OC)OC)n1 | inactive | inactive | inactive | inactive | inactive | inactive | inactive | inactive | inactive | inactive |  |  |  |  |  |  |  |  |  |
| CNC(=O)Oc1cccc2ccccc12 | inactive | inactive | inactive | inactive | inactive | inactive | inactive | inactive | inactive | inactive |  |  |  |  |  |  |  |  |  |
| CCN(CC)C(=O)C(C)Oc1cccc2ccccc12 (centres undefined) |  | inactive |  | inactive |  | inactive |  | inactive | inactive |  | 20.3 µM (active) | 50 µM (active) | 69.6 µM (active) | 81.1 µM (active) | 76.2 µM (active) |  |  |  |  |
| O=C1C2CC=CCC2C(=O)N1SC(Cl)(Cl)Cl (centres undefined) | inactive | inactive | inactive | inactive |  |  | inactive |  | inactive | inactive |  |  | 49.2 µM (active) |  |  | 73.5 µM (active) | 49.2 µM (active) |  |  |
| N#Cc1c[nH]cc1-c1cccc2c1OC(F)(F)O2 |  | inactive |  | inactive |  |  | inactive | inactive |  | inactive | 19.6 µM (active) | 23.9 µM (active) | 46.7 µM (active) |  |  | 7.8 µM (active) |  | 80.3 µM (active) |  |
| CCOC(=O)C(C)OC(=O)c1cc(Oc2ccc(C(F)(F)F)cc2Cl)ccc1[N+](=O)[O-] (centres undefined) | inactive | inactive |  | inactive | inactive | inactive | inactive | inactive | inactive |  |  | 13.3 µM (active) |  |  |  |  |  |  |  |
| CN=C=S | inactive | inactive | inactive | inactive | inactive | inactive | inactive | inactive | inactive | inactive |  |  |  |  |  |  |  |  |  |
| O=C(O)c1c(Cl)ccc2cc(Cl)cnc12 | inactive | inactive | inactive | inactive | inactive | inactive | inactive | inactive | inactive | inactive |  |  |  |  |  |  |  |  |  |
| CCNC(=O)NC(=O)C(C#N)=NOC | inactive | inactive | inactive | inactive |  | inactive | inactive | inactive | inactive | inactive |  |  | 50 µM (active) |  |  |  |  |  |  |
| CC(C)N1C(=O)N(c2ccccc2)CSC1=NC(C)(C)C | inactive | inactive |  | inactive |  |  |  | inactive |  |  |  | 50 µM (active) | 72.2 µM (active) | 81.4 µM (active) | 26.4 µM (active) | 78.7 µM (active) |  | 72.2 µM (active) |  |
| Nc1c(Cl)c(F)nc(OCC(=O)O)c1Cl | inactive | inactive | inactive | inactive | inactive | inactive | inactive | inactive | inactive | inactive |  |  |  |  |  |  |  |  |  |
| CCOP(=O)(OCC)Oc1nc(Cl)c(Cl)cc1Cl |  | inactive | inactive | inactive |  |  |  | inactive |  |  | 60.2 µM (active) |  | 78.7 µM (active) | 87.7 µM (active) | 62.7 µM (active) | 61.5 µM (active) |  | 49.8 µM (active) |  |
| CO/N=C(/C1=NOCCO1)c1ccccc1Oc1ncnc(Oc2ccccc2Cl)c1F | inactive | inactive |  | inactive |  |  |  |  |  |  |  | 13.3 µM (active) | 30.1 µM (active) | 26.4 µM (active) | 50 µM (active) | 23.2 µM (active) | 50 µM (active) | 29.9 µM (active) |  |
| COC(=O)NS(=O)(=O)c1ccc(N)cc1 | inactive | inactive | inactive | inactive | inactive | inactive | inactive | inactive | inactive | inactive |  |  |  |  |  |  |  |  |  |
| Clc1nc(Cl)nc(Nc2ccccc2Cl)n1 | inactive | inactive | inactive | inactive | inactive | inactive | inactive | inactive | inactive | inactive |  |  |  |  |  |  |  |  |  |
| COP(=S)(OC)Oc1ccc([N+](=O)[O-])c(C)c1 | inactive | inactive | inactive | inactive | inactive | inactive | inactive | inactive | inactive | inactive |  |  |  |  |  |  |  |  |  |
| OC(c1ccc(Cl)cc1)(c1ccc(Cl)cc1)C(Cl)(Cl)Cl | inactive |  |  | inactive |  | inactive |  |  |  |  |  | 50 µM (active) | 77.7 µM (active) | 64.9 µM (active) | 50 µM (active) |  | 67.2 µM (active) | 73.7 µM (active) | 50 µM (active) |
| CC(C)(C)C(=O)C(Oc1ccc(Cl)cc1)n1cncn1 (centres undefined) | inactive | inactive | inactive | inactive | inactive | inactive | inactive | inactive | inactive | inactive |  |  |  |  |  |  |  |  |  |

From PubChem BioAssay (EPA / NIEHS)
